# Sampled rows, rich in hits. Any-hit rate of the full collection: about 18%.
# TDP1 cell CPT: DT40-hTDP1 cell growth loss with CPT; 12% of 420,000 active; Potency, µM (titrated, usually from 46.2 µM), without a hit: at the highest dose activity change, negative = growth inhibition, actives largely listed as inhibitors; AID 686979; chicken DT40 Tdp1-/-;hTDP1 cells + 20 nM CPT, ATP luminescence, 48 h; also: potency is read from the fitted curve at half-maximal effect; % is scaled to controls: 0 for no effect and ±100 for the full control effect; nearly all actives have a fitted effect of over 55% in size
#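 Chicken DT40 Tdp1-/- cells stably complemented with human TDP1 were seeded at 400 cells/well in medium containing 20 nM camptothecin, exposed to pin-transferred compounds, and grown at 37 °C for at least 48 hr. Viability was read as ATP luminescence.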
# DT40 TDP1 no CPT: qHTS for Inhibitors of human tyrosyl-DNA phosphodiesterase 1 (TDP1): qHTS in cells in absence of CPT; AID 686978, 2013; DT40 Tdp1-/- hTDP1 cells, no CPT, ATP luminescence, 48 h; 15% of 420,000 active; Potency, µM (series often up to 46.2 µM), for the others: at the highest dose activity change, negative = growth inhibition, most hits filed as inhibitors; also: potency is read from the fitted curve at half-maximal effect; % is scaled to controls: 0 for no effect and ±100 for the full control effect; nearly all actives have a fitted effect of over 55% in size
#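 Chicken DT40 Tdp1-/- cells stably complemented with human TDP1 were seeded at 400 cells/well with DMSO in place of 20 nM camptothecin. After compound pinning, cells grew at least 48 hr at 37 °C; viability read by CellTiter-Glo luminescence.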
# HepG2 viability: HepG2 cytotoxicity, counter-screen for TGF-b inhibitors. 0.76% of 410,000 active. AID 588856. HepG2 CAGA-GFP viability, ATP luminescence, 18 h. Potency, µM (titrated, usually from 46.1 µM), for inactives: at the highest dose activity change, negative = cytotoxicity, usual class: cytotoxic; also: potency is read from the fitted curve at half-maximal effect
#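 HepG2 CAGA-GFP cells (1000/well, DMEM with 1% FBS) received compound, then TGF-beta at 500 pg/mL final, and were incubated 18 hours at 37 degrees C. Viability was read by CellTiter-Glo luminescence. Media-only wells were set as complete cell-killing and DMSO as no toxicity.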
# TDP1 block: inhibitors of human tyrosyl-DNA phosphodiesterase TDP1; Q9NUW8; AID 485290; Potency, µM (top dose mostly 130 µM), for inactives: top-dose activity change, negative = inhibition, hits mostly inhibitors; 0.28% of 350,000 active; recombinant TDP1, AlphaScreen DNA substrate cleavage; also: potency is read from the fitted curve at half-maximal effect; % is scaled to controls: 0 for no effect and ±100 for the full control effect; nearly all actives have a fitted effect of over 40% in size
# Target sequence (Q9NUW8 whole entry, looked up): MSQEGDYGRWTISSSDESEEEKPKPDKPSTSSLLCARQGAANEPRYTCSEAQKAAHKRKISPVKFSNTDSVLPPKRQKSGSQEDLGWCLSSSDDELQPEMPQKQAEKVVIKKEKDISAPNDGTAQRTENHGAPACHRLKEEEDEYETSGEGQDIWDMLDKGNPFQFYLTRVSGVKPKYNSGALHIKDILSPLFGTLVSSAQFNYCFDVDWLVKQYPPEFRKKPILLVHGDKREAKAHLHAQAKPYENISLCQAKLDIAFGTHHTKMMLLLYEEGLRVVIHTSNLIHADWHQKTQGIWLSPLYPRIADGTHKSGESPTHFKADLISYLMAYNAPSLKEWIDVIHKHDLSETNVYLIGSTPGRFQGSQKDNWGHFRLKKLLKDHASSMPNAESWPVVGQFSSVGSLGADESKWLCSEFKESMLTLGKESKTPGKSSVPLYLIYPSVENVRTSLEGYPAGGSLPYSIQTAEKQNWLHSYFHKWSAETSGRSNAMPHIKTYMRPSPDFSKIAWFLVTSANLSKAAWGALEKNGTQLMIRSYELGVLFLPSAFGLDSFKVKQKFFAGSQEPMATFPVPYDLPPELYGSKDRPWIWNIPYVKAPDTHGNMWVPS
#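 Here, a 5' biotin and 3' phosphotyrosine-FITC DNA oligonucleotide reports Tdp1 activity: intact substrate bridges AlphaScreen beads, while cleavage leaves a 3' phosphate and drops signal. All incubations at room temperature.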
# IL-1B inflam inh: inflammasome signaling inhibition, IL-1 beta readout. THP-1 LPS/ATP IL-1B secretion, AlphaLISA, 16 h; active compounds read low. activity change, % at 57.5 µM. 4.7% of 360,000 active. AID 743279; in the data active = activity change below about -50%; inconclusive = mostly about -30% to -49%; also: % is scaled to controls: 0 for no effect and ±100 for the full control effect
#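 THP-1 cells pretreated 1 hr with compounds (up to 57.5 uM final), then stimulated with LPS (250 ng/mL final) plus ATP (1.25 mM final); secreted IL-1B measured by AlphaLISA after 16 hr, decreased signal indicating inhibition.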
# TGFb SMAD3 inh: blocks TGF-b signaling. HepG2 CAGA-GFP TGF-b/SMAD3 reporter, GFP fluorescence, 18 h; TGF-beta stimulated, 500 pg/mL final. 1.2% of 410,000 active. Potency, µM (highest dose often 46.1 µM), for the others: at the top dose activity, negative = inhibition, hits mostly inhibitors; also: potency is read from the fitted curve at half-maximal effect; % is scaled to controls: 0 for no effect and ±100 for the full control effect; nearly all actives have a fitted effect of over 65% in size
#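 Smad-responsive CAGA-GFP expression was quantified in HEPG2 cells exposed to compounds and 500 pg/mL final TGF-beta for 18 h at 37 degrees C; unstimulated wells defined full inhibition.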
# Active calls of the source: *; i = inactive; ? = inconclusive; / = no result shown; [ ] = dose if it differs, or a comment. Unless noted, calls follow the shape of the dose curve; as a rule, active = well fitted curve in the direction sought with a large enough effect; inconclusive = small, poorly fitted or top-dose-only effect, or another doubt; inactive = no such curve, though single readings can be large; an effect the other way counts as inactive or inconclusive.
SMILES,TDP1 cell CPT,DT40 TDP1 no CPT,HepG2 viability,TDP1 block,IL-1B inflam inh,TGFb SMAD3 inh
COc1cccc(CNC(=O)[C@@H]2CCCN2C(=O)[C@@H]2CCCN2C(=O)c2ccc(Cl)cc2)c1,?,?,/,/,17,/
CC(=O)C1=C(O)CCCC1=NCc1nc2ccccc2[nH]1,2%,?,-12%,6%,-9,3%
Cc1noc(C)c1CSc1nc2ccccc2c(=O)n1-c1ccc(Cl)cc1,18µM*,15µM*,-36%,7%,-8,5%
COc1ccc(C(=O)/C=C/c2cn(CC(O)CN(CC(C)C)CC(C)C)c3ccccc23)cc1OC (configuration not stated),/,/,-25%,0%,/,?
CCOC(=O)C1=CC[C@H]2c3c(c4ccc(OC)cc4n3C)C(=O)C1N2S(=O)(=O)c1ccc(C)cc1,5.8µM*,4.6µM*,-17%,0%,65,-27%
COc1ccc(NC(=O)CSc2nc3ccncc3[nH]2)c(OC)c1,23µM*,9.2µM*,14%,5%,19,4%
COc1cc(C(C(=O)NC2CCCC2)N(C(=O)c2snc(C(N)=O)c2N)c2ccccc2)cc(OC)c1OC (configuration not stated),-25%,?,-8%,/,-10,14%
Cc1cccc(N2C(=O)CSC23C(=O)N(CC(=O)NCCc2ccccc2)c2ccccc23)c1 (configuration not stated),?,?,-19%,1%,/,-30%
C=CCNC(=O)c1ccccc1NC(=O)C1CC(=O)N(C(C)C)C1 (configuration not stated),2%,7%,5%,/,0,-8%
Cc1nnc(NCc2ccc(Cl)cc2)c2c1nnn2Cc1ccc(F)cc1,6%,-8%,4%,7%,/,2%
CCOCCn1c(=O)c2c(nc3n2CCN3c2ccc(CC)cc2)n(C)c1=O,15µM*,?,-2%,/,54,0%
c1ccc2cc(OCc3nc4ccccc4[nH]3)ccc2c1,?,?,-41%,7%,?,-1%
OC(COc1cc(Cl)c(Cl)cc1Cl)CN1CCN(c2ncccn2)CC1 (configuration not stated),18µM*,?,-24%,-14%,-16,-3%
COCC1CCCCN1C(=O)c1cc(COc2ccc3ncccc3c2)on1 (configuration not stated),1.2µM*,0.92µM*,10%,0%,17,32%
COc1ccc(C)cc1S(=O)(=O)NC1CC1,0%,-3%,6%,/,5,?
COC(=O)c1ccc2c(c1)c(C#Cc1ccccc1)c(-c1ccccc1)n2C,21µM*,16µM*,-16%,-8%[56.1 µM],13,6%
Cc1nnsc1-c1c(C(=O)Oc2ccccc2)c(C)nn1-c1ccccc1,-22%,?,-24%,-2%,1,-18%
CCC(=O)Nc1cccc(-c2cnc3ccccc3n2)c1,?,?,-9%,4%,30,11%
CCOC(=O)c1c(-c2ccc(OC)cc2)csc1/N=C/N(C)C,-18%,26µM*,-47%,4%,i,-2%
CCOc1cc(Cl)c(S(=O)(=O)NCCCn2ccnc2)cc1Cl,21µM*,16µM*,-15%,5%,2,-30%
CN(NC1OC(=O)c2ccccc21)c1ccc(Cl)cc1[N+](=O)[O-] (configuration not stated),2%,5%,-1%,5%,9,-1%
CC(=O)Nc1cccc(Nc2nc(-c3ccccc3F)nc3ccccc23)c1,?,?,-16%,3%,-52*,-23%
Cc1cc(C)c2c(=O)n(CC(=O)NCCCN3CCN(c4ccccc4F)CC3)sc2n1,4.6µM*,3.3µM*,-37%,14%,?,?
CC(C)(C)C(=O)Cn1c(=N)n(Cc2ccccc2Cl)c2ccccc21,26µM*,26µM*,-27%,5%,-27,0%
O=S(=O)(c1cccc(C(F)(F)F)c1)N1CCN(c2nc(-c3cccs3)nc3cc(Cl)ccc23)CC1,/,/,-48%,0%,/,-6%
SMILES,TDP1 cell CPT,DT40 TDP1 no CPT,HepG2 viability,TDP1 block,IL-1B inflam inh,TGFb SMAD3 inh
COc1ccc(-c2cnc3c(NC(C)=O)cc(-c4cccc(C(=O)NCCN(C)C)c4)cn23)cc1OC,?,12µM*,-44%,/,?,18%
O=S(=O)(NCC1CCCO1)c1ccc(S(=O)(=O)N(Cc2ccc(F)cc2)Cc2ccccn2)cc1 (configuration not stated),-26%,?,3%,0%,-12,-7%
C#CC(C)(C)NS(=O)(=O)c1cc(-c2nnc(Nc3ccc(C)cc3)c3ccccc23)ccc1C,21µM*,?,8%,6%,/,13µM*
CCCCN1CCCc2cc(CN(CCCN3CCOCC3)C(=O)Nc3ccc(OCC)cc3)ccc21,18µM*,18µM*,-17%,9%,/,-11%
O=C(CCc1c[nH]c2ccccc12)OCc1ccc(Br)cc1,-17%,-27%,-28%,2%,-2,?
Cc1cn2c(=O)cc(COc3cccc(NC(=O)c4ccccc4Cl)c3)nc2s1,?,13µM*,5%,1%,/,-9%
CC1(C)Cc2ccccc2C(NNC(=O)c2ccccn2)=N1,18µM*,21µM*,-16%,9%,75,-19%
COC(=O)c1cc(NC(=O)CN(c2ccccc2OC)S(=O)(=O)c2ccccc2)ccc1Cl,?,?,-1%,9%,-22,-3%
CCN(CC)C(=O)CSC1=C(C#N)C(c2cccs2)C=C(C)N1 (configuration not stated),?,23µM*,-39%,-2%,-13,2%
O=C(Nc1cccc(-c2nnc(-c3ccco3)o2)c1)c1ccccc1,?,?,-16%,3%,-78*,4%
CC(=O)Nc1nc(COc2ccccc2)cs1,-10%,-19%,-69%,2%,-5,?
Cc1ccccc1NC(=O)c1ccc(CN2CCC(Cc3ccccc3)CC2)cc1,?,21µM*,-41%,1%,-83*,-20%
CCOC(=O)CCN1C(=O)[C@H]2[C@H]3[C@H](O)[C@H](O)C/C(=N/NC(=O)OCc4ccccc4)[C@H]3CC[C@@H]2C1=O,/,/,/,5%[21 µM],/,/
O=C(c1ccccc1)C1CCN(C(=O)C2CCC(=O)N(Cc3ccccc3F)C2)CC1 (configuration not stated),16µM*,21µM*,0%,6%,12,-8%
CCCC(CCC)C(=O)Nc1cccc(-c2nc3cccnc3s2)c1,-8%,-2%,-24%,14%,/,-9%

# Screening data: PubChem BioAssay, National Center for Advancing Translational Sciences (NCATS)
